Common to all, as to experiment: log2 ratio of Biotin-Ahx-Ub-VS probe labelling (fragment/DMSO); higher = less target engagement (more negative = stronger competition), active = hit call of the paper (q ≤ 0.05, log2 ratio ≤ -1)
Common to all, as to conditions: compound concentration: 200 uM; treatment time: 3 h

One assay addresses T1, OTUD6B (UniProt Q8N6M0).
T1 sequence (whole entry): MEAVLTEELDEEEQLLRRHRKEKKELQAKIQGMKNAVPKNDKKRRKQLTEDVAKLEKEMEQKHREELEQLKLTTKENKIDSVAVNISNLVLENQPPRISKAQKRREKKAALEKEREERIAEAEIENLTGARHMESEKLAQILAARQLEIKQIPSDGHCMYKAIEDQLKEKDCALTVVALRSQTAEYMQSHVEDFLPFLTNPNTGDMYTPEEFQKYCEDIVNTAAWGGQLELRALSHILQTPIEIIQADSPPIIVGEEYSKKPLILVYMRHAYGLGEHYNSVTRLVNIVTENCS
The procedure, abridged: (§1)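 Labelled DUBs were enriched with NeutrAvidin, digested with LysC and trypsin, and run by diaPASEF LC-MS/MS. The labelling used Biotin-Ahx-Ub-VS at 0.5 µM final for 1 h on HEK293T lysate (495 µg per sample) previously treated in triplicate with fragment at 200 µM or vehicle for 3 h. Values are average log2 fragment/vehicle ratios by unpaired t-test on global-median-normalised Spectronaut quantities of proteins with ≥2 unique peptides.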

In the next assay the target is T2, OTUD7B (UniProt Q6GQQ9).
T2 sequence (whole entry): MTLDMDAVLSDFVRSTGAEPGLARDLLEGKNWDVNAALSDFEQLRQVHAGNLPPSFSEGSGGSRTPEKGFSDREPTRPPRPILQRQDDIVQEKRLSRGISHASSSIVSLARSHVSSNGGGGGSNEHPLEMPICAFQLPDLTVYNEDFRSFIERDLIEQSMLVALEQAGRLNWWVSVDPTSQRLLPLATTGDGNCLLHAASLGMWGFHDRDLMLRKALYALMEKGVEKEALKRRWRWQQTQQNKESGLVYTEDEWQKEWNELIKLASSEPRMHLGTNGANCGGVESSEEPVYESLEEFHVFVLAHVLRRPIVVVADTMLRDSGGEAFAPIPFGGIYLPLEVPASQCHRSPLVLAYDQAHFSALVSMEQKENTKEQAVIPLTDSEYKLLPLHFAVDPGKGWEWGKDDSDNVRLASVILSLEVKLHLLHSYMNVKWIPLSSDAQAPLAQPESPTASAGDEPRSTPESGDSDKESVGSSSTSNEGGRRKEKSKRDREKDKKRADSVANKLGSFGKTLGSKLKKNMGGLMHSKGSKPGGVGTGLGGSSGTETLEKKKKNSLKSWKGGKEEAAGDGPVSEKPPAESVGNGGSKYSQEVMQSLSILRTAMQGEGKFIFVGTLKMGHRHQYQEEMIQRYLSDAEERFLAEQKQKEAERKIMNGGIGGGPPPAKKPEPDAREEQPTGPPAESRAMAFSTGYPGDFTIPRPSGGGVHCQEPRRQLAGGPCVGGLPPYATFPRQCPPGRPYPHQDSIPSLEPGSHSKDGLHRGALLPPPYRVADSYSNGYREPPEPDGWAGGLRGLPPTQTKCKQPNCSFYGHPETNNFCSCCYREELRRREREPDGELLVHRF
A digest of the protocol: as §1

The target in the next assay is PRPF8 (UniProt Q6P2Q9). A digest of the protocol: as §1
In another assay the target is T3, PSMD7 (UniProt P51665).
T3 sequence (whole entry): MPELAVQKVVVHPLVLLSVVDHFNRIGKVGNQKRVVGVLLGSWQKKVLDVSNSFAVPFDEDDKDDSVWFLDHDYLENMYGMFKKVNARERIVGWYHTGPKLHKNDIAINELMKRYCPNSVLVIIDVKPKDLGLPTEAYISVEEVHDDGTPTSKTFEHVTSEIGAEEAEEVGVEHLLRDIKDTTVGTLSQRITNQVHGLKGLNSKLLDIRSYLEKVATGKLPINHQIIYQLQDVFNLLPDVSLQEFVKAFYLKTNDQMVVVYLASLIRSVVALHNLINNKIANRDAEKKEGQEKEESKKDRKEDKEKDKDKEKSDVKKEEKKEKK
A digest of the protocol: as §1

The next assay concerns the target UCHL1 (UniProt P09936). A digest of the protocol: as §1
The next assay deals with T4, UCHL3 (UniProt P15374).
T4 sequence (whole entry): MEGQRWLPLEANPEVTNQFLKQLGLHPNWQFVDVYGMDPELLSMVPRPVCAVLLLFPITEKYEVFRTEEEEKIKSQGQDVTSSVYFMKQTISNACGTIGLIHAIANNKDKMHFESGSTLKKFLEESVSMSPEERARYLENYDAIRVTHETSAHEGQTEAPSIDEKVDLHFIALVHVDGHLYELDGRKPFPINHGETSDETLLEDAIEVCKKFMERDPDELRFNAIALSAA
The procedure, abridged:
as §1

In a further assay the target is T5, UCHL5 (UniProt Q9Y5K5).
T5 sequence (whole entry): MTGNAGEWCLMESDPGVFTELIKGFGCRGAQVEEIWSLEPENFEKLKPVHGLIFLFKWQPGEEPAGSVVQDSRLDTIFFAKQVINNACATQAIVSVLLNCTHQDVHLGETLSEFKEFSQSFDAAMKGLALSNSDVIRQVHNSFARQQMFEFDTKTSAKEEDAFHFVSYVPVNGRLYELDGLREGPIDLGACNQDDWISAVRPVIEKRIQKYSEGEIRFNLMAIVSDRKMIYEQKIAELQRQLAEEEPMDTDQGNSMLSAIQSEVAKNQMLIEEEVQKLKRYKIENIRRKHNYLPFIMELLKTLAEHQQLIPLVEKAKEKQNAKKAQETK
The procedure, abridged: as §1

The next assay deals with USP10 (UniProt Q14694). A digest of the protocol: as §1
For the next assay, the target named is T6, USP15 (UniProt Q9Y4E8).
T6 sequence (whole entry): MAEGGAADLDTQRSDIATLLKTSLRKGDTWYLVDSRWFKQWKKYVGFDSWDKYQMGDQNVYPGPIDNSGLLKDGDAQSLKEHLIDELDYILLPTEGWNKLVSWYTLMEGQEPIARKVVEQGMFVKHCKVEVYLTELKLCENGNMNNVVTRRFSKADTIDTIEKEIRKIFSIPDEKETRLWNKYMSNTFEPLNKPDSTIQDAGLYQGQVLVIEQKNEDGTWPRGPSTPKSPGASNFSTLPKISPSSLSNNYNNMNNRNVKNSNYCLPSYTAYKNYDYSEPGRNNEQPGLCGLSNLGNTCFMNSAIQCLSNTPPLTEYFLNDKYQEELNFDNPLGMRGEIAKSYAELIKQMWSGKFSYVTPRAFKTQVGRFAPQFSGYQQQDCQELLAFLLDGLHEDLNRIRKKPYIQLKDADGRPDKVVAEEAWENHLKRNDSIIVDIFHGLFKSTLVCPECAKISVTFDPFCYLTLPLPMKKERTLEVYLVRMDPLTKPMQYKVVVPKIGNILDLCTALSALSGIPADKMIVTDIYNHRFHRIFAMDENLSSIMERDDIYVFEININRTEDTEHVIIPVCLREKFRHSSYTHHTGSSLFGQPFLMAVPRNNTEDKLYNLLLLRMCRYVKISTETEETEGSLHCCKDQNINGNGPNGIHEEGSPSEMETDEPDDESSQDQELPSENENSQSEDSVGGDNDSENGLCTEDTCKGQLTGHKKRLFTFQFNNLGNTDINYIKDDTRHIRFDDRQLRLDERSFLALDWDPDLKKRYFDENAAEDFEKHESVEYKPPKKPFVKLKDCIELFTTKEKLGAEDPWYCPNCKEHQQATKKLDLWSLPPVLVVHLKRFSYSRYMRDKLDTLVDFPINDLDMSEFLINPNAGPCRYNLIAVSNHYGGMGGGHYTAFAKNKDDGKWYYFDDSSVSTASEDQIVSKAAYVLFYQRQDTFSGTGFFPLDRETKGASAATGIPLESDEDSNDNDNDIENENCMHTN
The procedure, abridged: as §1

Molecules are shown by their SMILES. A number with no mark means an inactive call.

Chain of USP10 (Q14694 whole entry): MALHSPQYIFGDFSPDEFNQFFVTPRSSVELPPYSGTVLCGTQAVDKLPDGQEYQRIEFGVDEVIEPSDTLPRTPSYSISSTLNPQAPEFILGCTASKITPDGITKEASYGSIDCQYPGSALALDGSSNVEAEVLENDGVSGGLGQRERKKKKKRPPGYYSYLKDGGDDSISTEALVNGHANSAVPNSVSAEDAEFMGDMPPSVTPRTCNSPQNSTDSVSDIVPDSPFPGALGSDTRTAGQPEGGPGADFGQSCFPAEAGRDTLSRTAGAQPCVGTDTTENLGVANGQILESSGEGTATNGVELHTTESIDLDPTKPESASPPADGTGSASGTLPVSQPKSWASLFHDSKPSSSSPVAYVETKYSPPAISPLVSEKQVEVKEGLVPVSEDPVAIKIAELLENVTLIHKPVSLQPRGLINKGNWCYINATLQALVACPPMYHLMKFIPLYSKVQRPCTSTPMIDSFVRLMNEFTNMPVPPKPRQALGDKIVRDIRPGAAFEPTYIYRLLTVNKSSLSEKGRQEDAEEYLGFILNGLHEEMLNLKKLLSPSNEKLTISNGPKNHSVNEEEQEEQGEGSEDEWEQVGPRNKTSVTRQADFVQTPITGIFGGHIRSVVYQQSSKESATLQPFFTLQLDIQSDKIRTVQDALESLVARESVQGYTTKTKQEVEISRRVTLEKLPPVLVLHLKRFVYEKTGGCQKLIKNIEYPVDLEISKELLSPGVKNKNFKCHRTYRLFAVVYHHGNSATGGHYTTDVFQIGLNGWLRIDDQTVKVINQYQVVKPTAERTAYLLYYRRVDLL
Chain of UCHL1 (P09936 whole entry, looked up): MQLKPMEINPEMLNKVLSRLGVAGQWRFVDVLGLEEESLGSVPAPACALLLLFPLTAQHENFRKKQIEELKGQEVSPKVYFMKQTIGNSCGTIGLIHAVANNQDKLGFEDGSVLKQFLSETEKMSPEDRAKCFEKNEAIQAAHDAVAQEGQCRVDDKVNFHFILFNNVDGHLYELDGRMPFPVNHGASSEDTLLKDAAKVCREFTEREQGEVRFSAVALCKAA

With `O=C(CCl)NC1CCOc2ccccc21` (centres undefined), the “log2 ratio of Biotin-Ahx-Ub-VS probe labelling” value with OTUD6B is -0.54; with OTUD7B, -2.14 (active); with PRPF8, -0.152; in the assay with PSMD7 it was -0.0224; in the assay with UCHL1, -1.84 (active); in the assay with UCHL3, -0.57. In addition, the “log2 ratio of Biotin-Ahx-Ub-VS probe labelling” value is -1.08 (active) with UCHL5, -0.255 in the assay with USP10 and -0.851 with USP15.

The values are drawn from the supplement of paper PMC11732987, “Enantioselective OTUD7B fragment discovery through chemoproteomics screening and high-throughput optimisation” (Communications Chemistry, 2025).
